Measurements taken from PubChem BioAssay AID2508 (National Center for Advancing Translational Sciences (NCATS), 2010).
Records with an inconclusive call do not appear. Activity calls are given as the source filed them. Calls follow the shape of the dose curve; as a rule, active = well fitted inhibition curve with a large enough effect; inconclusive = small, poorly fitted or top-dose-only effect, or effect the other way; inactive = no such curve, though single readings can be large or run the other way.

Assay: Confirmatory Assay for General miRNAs Modulators and/or Inhibitors/Activators of miR-21
Details: HeLa miR-21 FLuc reporter, luminescence, 48 h; series mostly up to 38.3 µM
Text: MLSCN Grant: 1 R21 NS059478-01 Assay Provider: Qihong Huang, The Wistar Institute NCGC Assay Overview: MicroRNAs (miRNAs) are endogenously encoded small (~20-25 nucleotides), nonprotein-coding RNAs that are involved in post-transcriptional repression of target messenger RNAs (mRNAs) (Le and Hannon, 2004). Estimated to be involved in the regulation of 30% of all protein-coding mRNAs (Filipowicz et al., 2008), miRNAs play a significant role in many biological processes including cellular differentiation and tissue development (Ghildiyal and Zamore, 2009).
NCGC Assay Protocol Summary: Reagents: HeLa cells stably expressing firefly luciferase (FLuc) under the control of a CMV promoter (upstream) and a miR-21 binding sequence directly downstream of the gene. These cells endogenously express miR-21. Control compounds used were compound C3 (provided by collaborator), N6-phenyladenosine (MP Biomedicals, 0215379625), and DMSO. Assay Summary: 6uL of HeLa miR-21-FLuc cells in assay buffer (DMEM, Invitrogen #21063-029; 10% FBS, HyClone #SH30071.03) were dispensed at 2000cells/well (3.3 x 10^5 cells/mL) into Greiner solid-white TC-treated 1536-well plates using a Multidrop Combi (Thermo Fisher Scientific). Plates were incubated for one hour at 37 degree Celsius, 95% humidity, 5% CO2. These assay plates were then treated with 23nL of compound or DMSO using a Kalypsys pin tool, which allows for delivery of a 24-point titration of each compound to the assay plate, with a final compound concentration ranging from approximately 40uM to 5pM. Assay plates were then incubated for 48 hours. After incubation, plates were allowed to come to RT for one hour prior to delivery of 3uL of 3X luciferase detection reagent. After a 15 minute incubation to allow for cell lysis, luciferase activity was measured using a ViewLux CCD imager (PerkinElmer), with an average exposure time of 2-12 seconds. Keywords: NIH Roadmap, MLPCN, MLSMR, qHTS, miR-21, microRNA, firefly luciferase, FLuc.

Compound	Potency
COc1ccc(-n2nnc(-c3nc(-c4cccs4)no3)c2N)cc1OC	inactive
Cc1c(-c2nc(-c3ccc(C(F)(F)F)cc3)no2)n(C)oc1=O	0.318 µM (active)
Cc1cccc(-c2nnc(SCC(=O)Nc3ccc(C)c(C)c3)o2)c1	3.18 µM (active)
Cn1c(=O)[nH]c2cc(-c3noc(-c4ccc(F)cc4)n3)ccc21	10 µM (active)
Nc1c(-c2nc(-c3ccccc3Cl)no2)nnn1-c1ccccc1F	0.798 µM (active)
COc1ccc(OCC(=O)Nc2ccc(-c3nc4cc(Cl)ccc4o3)cc2)cc1	0.503 µM (active)
O=C(COc1ccccc1F)Nc1ccc(-c2nc3ccccc3s2)cc1	1.26 µM (active)
Cc1ccc(CNc2nc3nc(C)c(Cl)c(C)n3n2)cc1	4 µM (active)
COc1ccc(NC(=O)CSc2nc(SC)ns2)c(OC)c1	4 µM (active)
COc1ccc(NC(=O)CSc2nnc(-c3cccs3)o2)cc1	10 µM (active)
CC(=O)c1cnc2nc(SCc3ccccc3)nn2c1C	6.34 µM (active)
Clc1ccc(-n2ncc3c(NCc4ccccn4)ncnc32)cc1	4.49 µM (active)
O=C(CSc1nnc(-c2ccc(Cl)cc2)o1)Nc1ccc(F)cc1	1.79 µM (active)
Cc1ccc(Nc2ncnc(N)n2)cc1C	11.3 µM (active)
COCC(=O)Nc1c(C(=O)Nc2ccc3c(c2)OCCO3)oc2ccccc12	0.449 µM (active)
O=C(CSc1nnc(-c2ccc(O)cc2)o1)Nc1ccccc1Br	1.79 µM (active)

Compound	Potency
COc1ccc(C(=O)Nc2nnc(C(C)C)s2)cc1OC	17.9 µM (active)
CN(C)c1ccc(CNc2nc(-c3ccco3)nn2S(C)(=O)=O)cc1	6.34 µM (active)
COc1cccc(NC(=O)CSc2nnc(-c3cccs3)o2)c1	6.34 µM (active)
COc1ccc(-c2nc(SCc3ccccc3)n(S(C)(=O)=O)n2)cc1	10 µM (active)
Cc1cccc(OCc2nnc(SCC(=O)Nc3ccc(N4CCOCC4)cc3)o2)c1	inactive
COc1ccc(OCC(=O)Nc2cc(-c3nc4ccccc4s3)ccc2C)cc1	4 µM (active)
COc1ccc(OCC(=O)Nc2ccc(-c3nc4cc(C)c(C)cc4o3)cc2)cc1	0.4 µM (active)
Cc1cc(C)c2c(N)c(C(=O)Nc3ccccc3F)sc2n1	1.42 µM (active)
COc1ccccc1C(=O)n1nc(-c2ccco2)nc1NCc1ccc(Cl)cc1	12.6 µM (active)
CCc1ccc(-n2nnc(-c3nc(-c4cccs4)no3)c2N)cc1	3.18 µM (active)
COc1ccccc1NC(=O)C/C(C)=N/NC(=O)c1ccccn1	inactive
Cc1c(-c2nsc(NC(=O)c3cccs3)n2)nnn1-c1ccc(Cl)cc1	14.2 µM (active)
CC(C)C(=O)Nc1nc2c(s1)CC(C(C)(C)C)CC2 (configuration not stated)	2.83 µM (active)
Nc1c(C(=O)Nc2ccccc2Br)sc2nc(-c3cccs3)ccc12	inactive
c1ccc(C2=Nn3c(nnc3-c3cc(-c4ccccc4)n[nH]3)SC2)cc1	inactive
Cc1cc(C)cc(NC(=O)CSc2nnc(-c3ccccc3C)o2)c1	5.65 µM (active)
